High-throughput results from PubChem.
Mtb BioA inh: BioA (M. tuberculosis) enzyme inhibition; 360,000 tested, 0.096% active; purified M. tuberculosis BioA enzyme, plate reader; inhibition, % at 9.99 µM; in the data active = inhibition above about 40%
FBA Mtb inh: inhibitors of M. tuberculosis fructose-bisphosphate aldolase; 360,000 tested, 2.3% active; purified M. tuberculosis FBA, fluorescence read-out; inhibition, % at 1 µM; AID 588726;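 note: 0% = vehicle and 100% = reference inhibitor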
Target sequence (P9WQA3 whole entry, looked up): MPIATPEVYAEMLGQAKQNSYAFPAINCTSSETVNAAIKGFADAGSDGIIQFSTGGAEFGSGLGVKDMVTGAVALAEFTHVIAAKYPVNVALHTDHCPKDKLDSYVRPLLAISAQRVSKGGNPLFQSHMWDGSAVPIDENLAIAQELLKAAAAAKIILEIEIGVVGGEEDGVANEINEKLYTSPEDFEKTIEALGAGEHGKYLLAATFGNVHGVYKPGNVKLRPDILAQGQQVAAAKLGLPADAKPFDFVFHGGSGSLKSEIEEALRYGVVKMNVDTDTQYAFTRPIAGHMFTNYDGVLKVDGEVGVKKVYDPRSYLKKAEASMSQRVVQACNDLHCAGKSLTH
BH1578 lux ind: quorum light induction in luxS cqsA deficient V. cholerae; V. cholerae BH1578 lux reporter, luminescence, 6 h; activation, % at 18.7 µM; 350,000 tested, 0.16% active; AID 588436; in the data active = activation mostly above about 9.7%, no sharp cut-off
GDH-TPI counter-1: GDH-TPI coupled enzyme inhibition counter-screen | GDH-TPI coupled enzyme counterscreen, NADH absorbance | inhibition, % at 4.8 µM | 360,000 tested, 1.2% active | AID 588335; in the data active = inhibition above about 30%;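 note: 0% = DMSO wells and 100% = wells lacking the enzyme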
Mtb FBA confirm: confirmation of M. tuberculosis fructose-bisphosphate aldolase inhibitors. inhibition, % at 1 µM. purified M. tuberculosis FBA, fluorescence read-out. 5,600 tested, 78% active. shares compounds with FBA Mtb inh. AID 651616;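 note: 0% = vehicle wells and 100% = reference inhibitor wells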
GDH-TPI counter-2: counter-screen for M. tuberculosis FBA inhibitors: GDH-TPI coupled enzyme inhibition. GDH-TPI coupled enzyme counterscreen, fluorescence. 5,600 tested, 81% active. inhibition, % at 1 µM. shares compounds with FBA Mtb inh; in the data active = inhibition above about 10%
GDH-TPI DR: GDH-TPI dose response counter-screen for Mtb FBA | shares compounds with FBA Mtb inh | GDH-TPI coupled enzyme assay, fluorescence, artifact counterscreen | IC50, µM | 170 tested, 79% active | AID 652145; call rule not given here
Numbers without * were called inactive; i = inactive; / = not tested or not shown; + = active, no number. A selection: hits, their analogues and other compounds. The true share with any hit is near 3%. Cut-off read from the data, not from the text of the source, unless noted: active = inhibition above about 27%; inactive = the rest.

SMILES | Mtb BioA inh | FBA Mtb inh | BH1578 lux ind | GDH-TPI counter-1 | Mtb FBA confirm | GDH-TPI counter-2 | others
O=c1cc(/N=C/c2coc3cc(Br)ccc3c2=O)[nH]c(=S)[nH]1 | 5 | -11 | -2 | 16 | / | /
CC(=O)Nc1ccc(S(=O)(=O)NCCc2cn3nc(C)c(C)nc3n2)cc1 | 1 | 43* | 0 | 5 | 59* | 49*
O=C(O)c1ccc(-c2ccccc2)[nH]1 | -3 | 2 | i | -5 | / | /
CCCNC(=O)N1C[C@@H](C)[C@@H](OC)CN(C)C(=O)c2ccc(NC(C)=O)cc2OC[C@@H]1C | 1 | / | / | / | / | /
CCCNC(=O)COc1ccc(C=O)cc1 | 0 | / | / | / | / | /
CCOC(=O)c1c(-c2ccccc2)oc2ccc(OCC(O)CNCCN(C)C)cc12 (stereo unspecified) | 1 | 42* | 1 | 7 | 1 | -1
Cc1nc(-c2ccncc2)sc1C(=O)Nc1ccc(Br)cc1 | / | -4 | i | -3 | / | /
O=C(C[C@@H]1CC[C@H](NC(=O)NC2CCCCC2)[C@@H](CO)O1)NCc1ccccc1 | -1 | / | / | / | / | /
Nc1ccc(C(=O)N/N=C/c2ccc(N3CCOCC3)s2)cc1 | 0 | -1 | -4 | 18 | / | /
C[C@H](CO)N1C[C@H](C)[C@@H](CN(C)C(=O)C2CC2)Oc2cc(C#Cc3ccccn3)ccc2S1(=O)=O | 4 | / | / | / | / | /
CC(=O)Nc1ccc(N2C(=O)c3cccc(NC(C)=O)c3C2=O)cc1 | / | -2 | 0 | 1 | / | /
C=CCOc1ccc2c3c(c(=O)oc2c1)CCCC3 | -1 | 74* | -1 | 5 | + | +
CC(C)N(C(=O)COC(=O)c1cc(Cl)cc(Cl)c1N)C(C)C | 2 | 80* | i | 1 | 6 | 3
Cc1ccc(-c2ccc(C(=O)NCc3ccccc3)o2)c2ccccc12 | -2 | 61* | 0 | 11 | 120* | 74*
CC(C)c1cn(CC[C@@H]2CC[C@@H](NC(=O)C3CCCC3)[C@@H](CO)O2)nn1 | 0 | / | / | / | / | /
CSc1ccc(/C=C(\C(=O)O)c2ccc(S(=O)(=O)N3CCCCC3)s2)cc1 | / | 37* | 0 | 29 | 1 | -5
C[C@@H]1CN([C@H](C)CO)C(=O)c2cc(/C=C/c3ccccc3)cnc2O[C@@H]1CN(C)C(=O)C1CCC1 | -4 | / | / | / | / | /
Clc1ccc(-c2nnc(N3CCOCC3)o2)cc1 | 0 | 40* | i | -5 | 92* | 56*
COc1ccc(C2Nc3ccccc3C(=O)N2NS(C)(=O)=O)cc1 (stereo unspecified) | / | 27* | 0 | 7 | 105* | 108*
O=C(NCc1ccccc1Br)c1cccc2c1C(=O)c1ccc(-c3ccc(OC(F)(F)F)cc3)cc1S2(=O)=O | -2 | 3 | i | 2 | / | /
COC(CNc1ncnc2sc(-c3ccccc3)cc12)OC | 0 | 25 | 1 | 11 | / | /
CCOCCCNC(=O)C(NC(=O)c1ccc(NC(C)=O)cc1)c1ccc(OC)cc1 (stereo unspecified) | / | 1 | 0 | 10 | / | /
Nc1cccc(Oc2ccc3c(c2)C(=O)N(CC2CCCO2)C3=O)c1 (stereo unspecified) | -1 | 3 | 0 | 9 | / | /
Cc1ccc(S(=O)(=O)c2cc3c(=O)n4ccccc4nc3n(C)c2=N)cc1 | 2 | 40* | -1 | 13 | 52* | 42*
OCCNc1nc(-c2ccccc2)c2cc(Cl)ccc2n1 | 0 | 39* | 0 | 7 | 123* | 104*
CN1CCN(C(=O)c2ccc(-c3cccs3)s2)CC1 | 9 | 50* | 0 | 13 | 23 | 18*
CC(C(=O)Nc1ccc(Cl)cc1)N(C)Cc1cccs1 (stereo unspecified) | 1 | 2 | -1 | -1 | / | /
COC(=O)Nc1c(-c2ccccc2)nc2ccc(C)cn12 | 0 | 65* | 0 | 3 | 120* | 116*
c1ccc(Nc2cccc3c(Nc4ccccc4)cccc23)cc1 | 5 | 28* | -2 | 11 | 36* | 34*
